# Bioassay records from PubChem BioAssay.
# Akt phos inh = HTS Assay for Inhibitors of Akt Phophorylation: Primary Screen; Neuro2A IGF-stimulated pAkt S473 HTRF, 20 min; active compounds read low; activity change, % for hits at 50 µM; actives 0.32% (n = 360,000); in the data active means activity change below about -80%; inconclusive means mostly about -51% to -80%
#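 Single-point screen (50 µM final compound) in Neuro2A cells stimulated 20 min with 6 nM IGF at 37 deg C. After lysis, Ser473-phosphorylated Akt read by HTRF (ex 330 nm, em 615/665 nm) as the 665/615 ratio.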
# KCNH2 3.1 block = qHTS for Inhibitors of KCHN2 3.1: Mutant qHTS. AID 720553, 2013. activity change, % (tested at about 1.8 µM). U2OS KCNH2 3.1, thallium flux FluxOr; active compounds read low. actives 0.95% (n = 340,000);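 active means maximum activity change below -70%; inconclusive means maximum activity change from -70% to -50%; inactive means maximum activity change above -50%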;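 further: thallium influx rate constant from kinetic fluorescence after stimulation buffer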
#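 U2OS cells transduced with KCNH2 3.1 mutant virus (1.77 x 10^8 /mL, 4 h), plated overnight at 37 C, loaded 45 min with FluxOr dye plus Red40 quencher. Thallium flux rate constant from kinetic reads after stimulation buffer, normalised to controls.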
# KCNH2 WT inh = qHTS for Inhibitors of KCHN2 3.1: Wildtype qHTS; Voltage-gated inwardly rectifying potassium channel KCNH2 (Homo sapiens), Q12809; U2OS, BacMam KCNH2, thallium flux FluxOr; active compounds read low; activity change, % at 1.84 µM; actives 0.37% (n = 340,000); AID 720551, 2013;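 active means maximum activity change below -70%; inconclusive means maximum activity change between -70% and -50%; inactive means maximum activity change above -50%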
#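 U2OS cells transduced with wild-type KCNH2 virus are loaded with FluxOr dye for 45 min, and thallium flux is measured in kinetic reads before and after stimulation buffer. Rate constants are normalized to DMSO controls.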
# RXFP1 agonist = qHTS Assay for Agonists of the Relaxin Receptor RXFP1. actives 0.3% (n = 370,000). AID 2676, 2010. HEK293T-RXFP1 cAMP TR-FRET, 30 min; response scale: percent of porcine relaxin response, buffer zero. Potency, µM (doses to about 57.5 µM), for the others: top-dose activation, hits mostly activators; active means well fitted activation curve with a large enough effect; inconclusive means small, poorly fitted or top-dose-only effect; further: potency means the concentration at half of the fitted maximal effect; nearly all actives have a fitted effect of over 60% in size
#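 Agonist response is measured as cAMP accumulation in an RXFP1-transfected HEK293T line under PDE4 inhibition. Values are scaled between buffer-only and 29 nM porcine relaxin, and EC50s come from standard Hill equation fits.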
# RXFP1 antag = qHTS Assay for Antagonists of the Relaxin Receptor RXFP1. Relaxin receptor 1 (Homo sapiens), Q9HBX9. HEK293-RXFP1, relaxin-stimulated cAMP HTRF, 30 min; active compounds read low. activity change, negative = inhibition, % at 57.5 µM. actives 0.59% (n = 350,000);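 active means activity change of -60% or lower, but not beyond a set lower limit; inconclusive means change between -60% and -40%, or beyond the set limit; inactive means change above -40%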
# The depositor's hits bear a star; i = inactive; ? = inconclusive; . = not tested or not shown. An excerpt weighted towards active compounds, which were near 1.7% of everything screened. On the % scale 0 is the no-effect control and ±100 the full control effect.
SMILES,Akt phos inh,KCNH2 3.1 block,KCNH2 WT inh,RXFP1 agonist,RXFP1 antag
CCc1cc(=O)oc2cc(C)c(CN3CCCC(C)C3)c(O)c12 (stereo not drawn),i,-7,3,22%,5
CNc1nc(Cl)c(SC)c(NC2CCCCC2)n1,i,.,-13,0%,-13
CNC(=O)C(=O)NCCN1CCN(C(=O)c2ccc([N+](=O)[O-])cc2)CC1,i,8,-6,-1%,0
COC(=O)C1=C(C)N(c2cccc(Cl)c2)C(=O)C1,-118%*,-1,-3,0%,0
Cc1cccc(C)c1NC(=O)C(=O)NCC(c1ccc2c(c1)OCO2)N1CCOCC1 (stereo not drawn),.,.,.,0%,7
COc1ccc(CNC(C)CCc2ccccc2)cc1 (stereo not drawn),i,-46,18,3%,-1
CCC(CC)c1nnc(NC(=O)c2nc3nc(C)cc(C)n3n2)s1,.,-110*,4,0%,0
Cn1nc(C(C)(C)C)cc1C(=O)N1CCCCC1c1cc(C(=O)NCc2ccc(F)cc2)no1 (stereo not drawn),i,.,.,.,.
CCOC(=O)CN1C(c2ccccc2O)Nc2ccc(Br)cc2C1c1ccccc1 (stereo not drawn),i,0,-2,0%,-73*
Cc1nn(-c2ccccn2)c(N)c1N=O,i,3,-4,-2%,-19
COc1ccc(OCC(=O)Nc2cccc(-c3nc4ccccc4o3)c2)cc1,i,-19,6,3%,-6
CCNc1nc(NC(C)C)nc(NS(=O)(=O)c2ccc(Cl)cc2)n1,i,-9,3,-1%,13
CCCN(CCC)CC(C)(C)NS(=O)(=O)c1ccc(Cl)cc1,i,-140*,0,-3%,-4
CC(OC(=O)CNC(=O)C12CC3CC(CC(C3)C1)C2)C(=O)Nc1ccc(N2CCOCC2)cc1 (stereo not drawn),i,3,1,-1%,-10
COc1cccc(CNC(=O)CCC2CCCN(C(=O)CCn3cncn3)C2)c1 (stereo not drawn),i,-94*,3,-1%,-19
CC1Nc2ncnc(N3CCc4ccccc4C3)c2N(Cc2ccccc2)C1=O (stereo not drawn),i,.,.,.,.
Nc1ccn([C@@H]2O[C@H](C(=O)N3CCN(Cc4ccccn4)CC3)[C@@H](O)[C@H]2O)c(=O)n1,i,.,.,.,.
Cc1nn(-c2cccc(Cl)c2)c2c1C(c1ccncc1)C(C#N)=C(N)O2 (stereo not drawn),i,-3,-2,0%,-7
CCOC(=O)C(/C(C)=N/NC(=O)c1ccccc1[N+](=O)[O-])C(C)C (stereo not drawn),i,-83*,0,2%,2
CC(C)(C)c1ccc(OCc2ccc(C(=O)NN)o2)cc1,i,7,-13,3%,-3
O=C(Nc1cccc(-c2csc(Nc3ccc(Cl)cc3)n2)c1)c1cccc(C(F)(F)F)c1,i,-78*,0,1%,.
CC(C(=O)N1CCOCC1)c1ccccc1 (stereo not drawn),i,.,.,0%,.
N#CC(c1ccc(Cl)nn1)c1ccc(Cl)cc1Cl (stereo not drawn),i,12,6,-1%,0
COc1cc(-n2cnnn2)ccc1S(=O)(=O)N1CCOCC1,.,-144*,-106*,-2%,-9
Cc1ccc(-c2nnc3ccc(SC(C)C(=O)O)nn23)cc1 (stereo not drawn),i,-16,-7,?,.
SMILES,Akt phos inh,KCNH2 3.1 block,KCNH2 WT inh,RXFP1 agonist,RXFP1 antag
CCCCCCCNC(=O)C1(CC2CC(c3cccc(Br)c3)=NO2)CCNCC1 (stereo not drawn),i,-77*,-8,-1%,.
CC(C)C(=O)Nc1cccc(C(=O)Nc2ccccc2C(=O)O)c1,-114%*,0,1,0%,-7
Fc1ccc(C2CC(c3ccco3)n3ncnc3N2)cc1 (stereo not drawn),i,-175*,-130*,-3%,.
COc1ccccc1OCCCCN1CCN(C(c2ccccc2)c2ccccc2)CC1,i,-93*,-49,-1%,-80*
CN(CC(=O)NC1CCCc2ccccc21)C1CCCCC1 (stereo not drawn),i,-1,0,0%,-6
Cc1ccc(/C=C2/SC(=S)N(CCCC(=O)Nc3cc([N+](=O)[O-])ccc3O)C2=O)cc1,i,-83*,10,-4%,4
COC(=O)c1nc(NC2=NCCCCC2)n[nH]1,i,7,5,-1%,-2
O=[N+]([O-])c1cc([N+](=O)[O-])c2cc3ccccc3nc2c1,i,-10,-1,-3%,-8
Cc1c(CN2CCC(C(=O)Nc3cccc(-c4cccc(Cl)c4)c3)CC2)cnn1C,i,-85*,-100*,-1%,1
Nc1nnc(-c2cccc([N+](=O)[O-])c2)o1,i,5,-92*,-1%,-15
CCn1cc(CNC(=O)/C=C/c2cnn(C)c2)c(C)n1,i,6,2,3%,10
CCCCCCCCOC(=O)CCc1c(C)[nH]c(=S)[nH]c1=O,i,-12,-2,5%,-70*
COc1cccc(NC(=S)Nc2cccc3ccccc23)c1,i,13,2,5%,15
c1ccc2c(c1)OCCOCCOc1ccccc1OCCOCCO2,i,-79*,23,0%,-6
COc1cc(C(=O)N2CCN(C3CCCCC3)CC2)cc(OC)c1OC,i,4,6,-3%,0
O=C(/C=C/C(Cl)(Cl)Cl)Nc1ccc(Cl)cc1,i,-2,4,.,-73*
Cc1ccc(S(=O)(=O)N(CC(=O)NCc2ccccc2)C(=O)N2CCN(C)CC2)cc1,i,2,2,1%,-12
Cc1cc(CNC(=O)C2CCC(=O)N(CCc3cccc(F)c3)C2)nn1C (stereo not drawn),i,3,-5,-1%,-9
Cc1ccc(C)c(N(C)C(=O)c2coc(=O)c3ccccc23)c1,i,7,-1,0%,7
O=C(O)c1ccc(C[n+]2c(-c3ccccc3)csc2Nc2ccccc2)cc1,i,-2,-4,-1%,-5
CC(=O)Nc1cccc(NC(=O)CSc2nc3ccccc3o2)c1,i,.,6,-1%,-4
